Measured values: PubChem BioAssay (NCI)
This is part of a sample that, as a whole, favours compounds with a hit. Of some 79,000 tested, about 15% had one in any assay. Active and inactive are the calls of the source. No stated cut-off is given here; in the data, active means growth inhibition above about 70%; inactive means the rest.

Assays:
[1] = NCI Yeast Anticancer Drug Screen. Data for the wt1 strain (AID 149);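 further: 0% = growth of vehicle-treated wt1 cultures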; conditions: S. cerevisiae wt1 strain (SPY 50644) growth inhibition, hits give high values
In short: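 Yeast wt1 strain exposed to compounds; growth inhibition measured relative to vehicle-treated controls.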

[2] = NCI Yeast Anticancer Drug Screen. Data for the rad50EPP+ strain (AID 151);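 further: 0% = growth of vehicle-treated control cultures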; conditions: S. cerevisiae rad50 mutant strain, hits give high values
In short: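 Genetically defined yeast (rad50EPP+, DNA damage repair alteration) is grown with compound, and inhibition of growth is expressed relative to vehicle-treated controls.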

[3] = NCI Yeast Anticancer Drug Screen. Data for the mgt1 strain (AID 153); conditions: S. cerevisiae mgt1 mutant growth inhibition, hits give high values
In short: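 In the mgt1 strain, test compounds were added and growth inhibition was determined relative to vehicle-treated controls.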

[4] = NCI Yeast Anticancer Drug Screen. Data for the rad50 strain (AID 155);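 further: 0% = growth of vehicle-only cultures of the same strain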; conditions: S. cerevisiae rad50 strain growth inhibition, hits give high values
In short: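 Yeast carrying a defined DNA repair defect were exposed to test compounds, and growth was compared with vehicle-treated controls to give percent inhibition.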

[5] = NCI Yeast Anticancer Drug Screen. Data for the mec2-1 strain (AID 157); conditions: S. cerevisiae mec2-1 strain, hits give high values
In short: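 Each compound was tested on mec2-1 yeast, a strain altered in DNA damage repair or cell cycle control. Growth inhibition is reported relative to vehicle.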

[6] = NCI Yeast Anticancer Drug Screen. Data for the rad14 strain (AID 159);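 further: 0% = growth of vehicle-treated control cultures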; conditions: S. cerevisiae rad14 strain growth inhibition, hits give high values
In short: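 Yeast cells carrying a defined DNA-repair defect were exposed to compounds, and growth inhibition was calculated relative to vehicle-treated control cultures.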

[7] = NCI Yeast Anticancer Drug Screen. Data for the sgs1 mgt1 strain (AID 161);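 further: 0% = growth of cultures given vehicle only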; conditions: S. cerevisiae sgs1 mgt1 strain, hits give high values
In short: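 Inhibition of yeast growth, normalised to vehicle-treated controls, is reported for a strain bearing genetic alterations in DNA damage repair.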

[8] = NCI Yeast Anticancer Drug Screen. Data for the CLN2oe strain (AID 163);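 further: 0% = growth of vehicle-only control cultures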; conditions: S. cerevisiae CLN2oe strain, hits give high values
In short: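 First, the altered yeast strain was treated with each compound; second, its growth was measured; finally, inhibition was derived by comparison with vehicle controls.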

[9] = NCI Yeast Anticancer Drug Screen. Data for the cln2 rad14 strain (AID 165);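 further: 0% = growth equal to vehicle treated cultures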; conditions: S. cerevisiae cln2 rad14 strain, hits give high values
In short: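 Test compounds were added to cln2 rad14 yeast cultures; inhibition of growth was then determined by comparison with vehicle treatment.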

[10] = NCI Yeast Anticancer Drug Screen. Data for the bub3 strain (AID 167); conditions: S. cerevisiae bub3 mutant strain, hits give high values
In short: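 Compounds were applied to a genetically altered yeast strain carrying a cell-cycle control defect. Growth inhibition was scored against vehicle-treated controls.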

[11] = NCI Yeast Anticancer Drug Screen. Data for the wt2 strain (AID 169);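 further: 0% = growth of vehicle-treated yeast cultures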; conditions: S. cerevisiae wt2 strain growth inhibition, hits give high values
In short: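 The panel's yeast strains carry defined changes in DNA repair or cell cycle genes. Each strain is grown with compound, and growth loss is scored relative to vehicle.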

[12] = NCI Yeast Anticancer Drug Screen. Data for the mlh1 strain (AID 171);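 further: 0% = growth of vehicle-treated control cultures of the same strain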; conditions: S. cerevisiae mlh1 strain growth inhibition, hits give high values
In short: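 Inhibition values reflect reduced yeast growth in the presence of compound, referenced to vehicle controls, using a strain chosen for its alteration in DNA repair or cell cycle control.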

[13] = NCI Yeast Anticancer Drug Screen. Data for the sgs1 strain (AID 173);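 further: 0% = growth of vehicle-only control cultures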; conditions: S. cerevisiae sgs1 mutant, hits give high values
In short: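 Vehicle-treated cultures served as reference for growth inhibition of a yeast strain altered in DNA damage repair or cell cycle control after compound exposure.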

[14] = NCI Yeast Anticancer Drug Screen. Data for the mlh1 rad18 strain (AID 175); conditions: S. cerevisiae mlh1 rad18 strain growth inhibition, hits give high values
In short: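 Inhibition values reflect reduced growth of mutant yeast versus vehicle-treated controls following compound exposure; the mutations affect DNA damage repair.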

[15] = NCI Yeast Anticancer Drug Screen. Data for the rad18 strain (AID 177); conditions: S. cerevisiae rad18 mutant growth inhibition, hits give high values
In short: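 Steps: expose repair-mutant yeast to compound; measure growth; express as inhibition relative to vehicle control.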

[16] = at 5.0 µM (retest, dose inferred, filed as 0.5)
[17] = at 50.0 µM (retest, dose inferred, filed as 5.0)

Measured: growth inhibition

Cc1ccc(Nc2n[nH]c(=S)s2)c(C)c1
inactive: [1]; at 1.2 µM -16% | [1]; at 3.7 µM -3% | [1]; at 11.0 µM -10% | [1]; at 33.0 µM 18% | [2]; at 1.2 µM -45% | [2]; at 3.7 µM -33% | [2]; at 11.0 µM 23% | [2]; at 33.0 µM 56% | [2]; at 100.0 µM 51% | [3]; at 1.2 µM -52% | [3]; at 3.7 µM -56% | [3]; at 11.0 µM -21% | [3]; at 33.0 µM 58% | [4]; at 1.2 µM -11% | [4]; at 3.7 µM -15% | [4]; [16] 21% | [4]; at 11.0 µM 0% | [4]; at 33.0 µM 15% | [4]; [17] 18% | [4]; at 50.0 µM 56.3% | [5]; at 1.2 µM -44% | [5]; at 3.7 µM -45% | [5]; [16] -11% | [5]; at 11.0 µM -18% | [5]; at 33.0 µM -3% | [5]; [17] 8% | [5]; at 50.0 µM 14.8% | [6]; at 1.2 µM -45% | [6]; at 3.7 µM -33% | [6]; at 11.0 µM -41% | [6]; at 33.0 µM 37% | [7]; [16] -6% | [7]; [17] 44% | [8]; at 1.2 µM 4% | [8]; at 3.7 µM 0% | [8]; at 11.0 µM -10% | [8]; at 33.0 µM 13% | [9]; [16] 24% | [9]; [17] 49% | [9]; at 50.0 µM 48.1% | [10]; at 1.2 µM 3% | [10]; at 3.7 µM 10% | [10]; [16] 3% | [10]; at 11.0 µM 30% | [10]; at 33.0 µM 17% | [10]; at 50.0 µM 52.5% | [11]; at 1.2 µM -38% | [11]; at 3.7 µM -34% | [11]; at 11.0 µM -10% | [11]; at 33.0 µM 62% | [12]; at 1.2 µM -9% | [12]; at 3.7 µM 6% | [12]; at 11.0 µM 19% | [12]; at 33.0 µM 64% | [13]; at 1.2 µM -29% | [13]; at 3.7 µM -28% | [13]; at 11.0 µM 9% | [13]; at 33.0 µM 51% | [14]; [16] 1% | [14]; [17] 19% | [14]; at 50.0 µM 24.4% | [15]; at 1.2 µM -27% | [15]; at 3.7 µM -25% | [15]; at 11.0 µM -13% | [15]; at 33.0 µM 39%
active: [1]; at 100.0 µM 90% | [3]; at 100.0 µM 85% | [4]; at 100.0 µM 90% | [5]; at 100.0 µM 83% | [6]; at 100.0 µM 91% | [7]; at 50.0 µM 70.5% | [8]; at 100.0 µM 76% | [10]; [17] 71% | [10]; at 100.0 µM 84% | [11]; at 100.0 µM 91% | [12]; at 100.0 µM 89% | [13]; at 100.0 µM 93% | [15]; at 100.0 µM 93%
